Assay outcomes from PubChem.
Sampled rows, rich in hits. Any-hit rate of the full collection: about 7.5%.
Rab9 prom act – activates the Rab9 promoter; Huh7 Rab9 promoter-luciferase reporter, luminescence, 24 h; Potency, µM (series often up to 9.22 µM), inactives show at the highest dose activation, negative = inhibition, usual class: activators; 320,000 tested, 2.8% active; also: % of control where 0% means no effect; nearly all actives have a fitted effect of over 60% in size
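Luciferase signal after 10 min detection reagent at ambient indicates Rab9 promoter upregulation; stably transfected Huh7 cells were treated 24 h with compound in DMSO at 37 °C, 5% CO2.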
FLuc modulator – inhibits or activates purified firefly luciferase, miR-21 counter-screen; 360,000 tested, 6.9% active; Potency, µM (series often up to 57.5 µM), for inactives: at the top dose activity change, negative = inhibition, most hits filed as inhibitors; purified FLuc, Km substrates, luminescence inhibition; P08659;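 also: plate controls were vehicle for no effect and reference inhibitor for full effect; nearly all actives have a fitted effect of over 55% in size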
Target sequence (P08659 whole entry, looked up): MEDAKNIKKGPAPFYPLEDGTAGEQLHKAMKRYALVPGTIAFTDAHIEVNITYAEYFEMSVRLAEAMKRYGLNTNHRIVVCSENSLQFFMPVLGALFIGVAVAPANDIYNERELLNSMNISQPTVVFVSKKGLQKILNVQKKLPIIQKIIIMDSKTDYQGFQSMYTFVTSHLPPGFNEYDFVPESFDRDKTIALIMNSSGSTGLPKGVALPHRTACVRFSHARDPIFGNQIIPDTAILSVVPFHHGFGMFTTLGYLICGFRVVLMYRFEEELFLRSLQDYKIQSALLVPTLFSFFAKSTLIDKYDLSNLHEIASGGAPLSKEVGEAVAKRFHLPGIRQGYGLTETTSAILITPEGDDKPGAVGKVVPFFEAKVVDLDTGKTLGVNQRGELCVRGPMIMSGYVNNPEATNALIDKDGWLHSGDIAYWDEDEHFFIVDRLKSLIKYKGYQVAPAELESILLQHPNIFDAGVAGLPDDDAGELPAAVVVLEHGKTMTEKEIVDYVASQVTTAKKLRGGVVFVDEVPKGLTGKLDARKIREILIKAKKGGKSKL
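Purified P. pyralis luciferase, 10 nM final, with Km-level 10 uM D-luciferin and 10 uM ATP in 50 mM Tris acetate pH 7.5, 10 mM Mg acetate, 0.01% Tween-20, 0.05% BSA; 6-point qHTS titration about 60 µM downward; luminescence read.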
ELG1 genotox – inducers of genotoxicity in HEK293T ELG1-luciferase cells; HEK293T ELG1-luciferase reporter, luminescence, 16 h; Potency, µM (doses to about 46 µM), without a hit: top-dose activity change, positive = activation, hits mostly activators; 330,000 tested, 1.3% active; also: % of control where 0% means no effect; nearly all actives have a fitted effect of over 60% in size
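Cells (2,000/well) expressing the ELG1-luciferase fusion are dosed by pin tool and kept 16 hr at 37 °C, 5% CO2. Signal comes from ONE-Glo luciferase reagent after 30 min at room temperature.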
NPC1 promoter act – activates the NPC1 promoter; Huh7 NPC1 promoter luciferase reporter, 24 h; Potency, µM (top dose mostly 9.22 µM), for the others: top-dose activation, usual class: activators; 320,000 tested, 2.4% active; AID 485313; also: % of control where 0% means no effect; nearly all actives have a fitted effect of over 60% in size
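Luciferase expression driven by the NPC1 promoter was measured in stably transfected Huh7 cells after a 24 h compound incubation, using a luciferase reagent and a luminescence read.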
SMN2 splice enh – enhancers of SMN2 splice variant expression; HEK293 SMN2-luciferase splicing reporter, luminescence, 30-36 h; Potency, µM (doses to about 46.1 µM), for the others: at the top dose activity change, positive = activation, actives largely listed as activators; 210,000 tested, 2.8% active; AID 1458; also: % of control where 0% means no effect; nearly all actives have a fitted effect of over 55% in size
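HEK293 cells carry an SMN2 […]–luciferase reporter in which exon 7 inclusion puts luciferase in frame. Cells were plated 10-12 h before compound addition, then incubated 30-36 h at 37C. ONE-Glo luminescence was read; sodium butyrate at 4.5 mM final served as control.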
The depositor's hits bear a star; ? = inconclusive; · = no result shown; [ ] = another dose, or the depositor's remark. Calls follow the shape of the dose curve; as a rule, active = well fitted curve in the direction sought with a large enough effect; inconclusive = small, poorly fitted or top-dose-only effect, or another doubt; inactive = no such curve, though single readings can be large; an effect the other way counts as inactive or inconclusive. Potency is read from the fitted curve at half-maximal effect.

SMILES	Rab9 prom act	FLuc modulator	ELG1 genotox	NPC1 promoter act	SMN2 splice enh
O=C(N/N=C\c1cn(-c2ccccc2)nc1-c1ccccc1)c1ccc(Br)o1	13%	?	-21%	0%	-79%
O=C(Nc1ccc(N2CCN(C(=O)c3ccccc3)CC2)cc1)c1ccc(Br)o1	0%	1%	-25%	8%	-14%
N#Cc1cccc(NC(=O)CSc2nnc(-c3n[nH]c4ccccc34)o2)c1	?	-15%	20%	?	13µM*
CCn1cc(C(=O)NC(C)c2ccccc2)c(=O)c2cc(S(=O)(=O)N3CCc4ccccc4C3)ccc21 (stereo not drawn)	·	-2%	·	·	17%
COc1ccccc1NS(=O)(=O)c1ccc(C(=O)OCC(=O)NCc2ccco2)cc1	-7%	4%	0%	-2%	-8%
Cc1nc(NCc2ccccc2)c2nc(-c3ccccc3)n(CCN3CCCC3)c2n1	·	·	·	·	3%
Oc1ccc2ccccc2c1C=Nc1ccccc1Br	2%	11µM*	0%	-4%	·
O=C(Nc1nccs1)c1ccc(COc2ccccc2Br)o1	?	19µM*	?	27%	-16%
CCc1ccc(N(C(=O)c2snc(C(N)=O)c2N)C(C(=O)NCC2CCCO2)c2ccco2)cc1 (stereo not drawn)	-1%	1%	2%	-3%	·
COc1cccc(/C=N\n2c(C)nnc2C)c1OC	5%	1%	1%	2%	·
CNc1nc(NCc2ccccc2)nc(N)c1[N+](=O)[O-]	-1%	6%	18µM*	-2%	·
COc1ccc(C(=O)Nc2ccccc2C(=O)N2CCOCC2)cc1OC	-5%	-2%	-1%	-4%	·
O=[N+]([O-])c1ccc2c(c1)Cc1cc(N=Cc3ccc4c(c3)OCO4)ccc1-2	·	·	·	·	-5%[9.22 µM]
COc1ccc(CNC(=O)c2cc3cccc4c3n2CC(C)S4)cc1 (stereo not drawn)	·	8%	·	·	·
CCOC(=O)c1ccc(N2C(=O)c3[nH]nc(-c4ccc(C)cc4)c3C2c2ccc(O)c(OCC)c2)cc1 (stereo not drawn)	·	4%	·	·	-33%
COc1ccc(CC(=O)Nc2nccs2)cc1S(=O)(=O)N1CCOCC1	·	·	-1%	·	·
CCn1cnc2sc(-c3ccccc3)cc2c1=O	2.8µM*	6µM*	3.7µM*	1.3µM*	10µM*
COc1ccc(NC(=O)/C=C/c2ccc3c(c2)OCO3)cc1	3.2µM*	2.7µM*	?	?	18µM*
O=C=Nc1ccc(Cc2ccc(N=C=O)cc2)cc1	·	·	·	·	-7%
COc1cc(C(=O)Nc2ccc(S(=O)(=O)Nc3onc(C)c3C)cc2)cc(OC)c1OC	5%	-2%	0%	6%	6%
O=C1Nc2cc(C(=O)NCCCN3CCCC3)ccc2S/C1=C/c1ccccc1F	4%	?	0%[9.26 µM]	-2%	·
Cc1cc(SCC(=O)c2cccs2)nc2ccccc12	26%	?	2%	19%	?
COc1ccc(CN(C(=O)Cn2nnc(-c3ccc(C)o3)n2)C(C(=O)NCC2CCCO2)c2ccco2)cc1 (stereo not drawn)	?	0.19µM*	?	?	·
COCCCNC(=S)Nc1ccc(C)cc1	0%	?	2%	2%	·
O=C(CN1C=NS(=O)(=O)c2ccc(C(F)(F)F)cc21)Nc1cccc(C(F)(F)F)c1	·	1%	·	·	·
SMILES	Rab9 prom act	FLuc modulator	ELG1 genotox	NPC1 promoter act	SMN2 splice enh
CCC1=[N+](CC(=O)c2ccc(C)cc2)CCn2cccc21	4µM*	5%	?	27%	?
COc1ccc(Oc2ccc(-c3ccn[nH]3)cc2)cc1	?	24µM*	10%	?	·
CCOC(=O)c1sc(-c2ccc(F)cc2)cc1N	2.5µM*	9.5µM*	14µM*	?	?
O=C(NOCc1ccccc1)c1ccccc1	1.8µM*	6µM*	6.5µM*	3.2µM*	·
CC(C)C(NC(=O)c1ccc(F)cc1)C(=O)N1CCN(c2ccccn2)CC1 (stereo not drawn)	·	·	-3%	·	·
COc1ccc(NC(=O)C2CC(=O)N(Cc3ccco3)C2)cc1Cl (stereo not drawn)	1%	-9%	-1%	-2%	·
Cc1cccc(NC(=O)Nc2ccc(F)cc2)n1	?	8.5µM*	12%	?	-4%
Nc1nc(-c2ccccc2)c(N=Nc2cccc3ccccc23)s1	-3%	27µM*	0%	1%	-28%
Cc1occc1-c1nnc(SCC(=O)Nc2ccccn2)o1	?	-3%	?	?	10µM*
O=C(CCN1C(=O)/C(=C/c2ccc(Cl)cc2)SC1=S)Nc1cccnc1	-6%	-1%	-2%	3%	·
Cc1ccnc(NC(=O)c2ccc3c(c2)C(=O)N(CC(C)C)C3=O)c1	0%	0%	12%	8%	·
O=C(COC(=O)CC1CCCC1)Nc1ccc(Cl)cc1	-1%	30µM*	-5%	2%	·
CC(C)c1nc(SCC(=O)Nc2ccc(C(=O)O)cc2)c2c3c(sc2n1)CCCC3	-1%	27µM*	9%	-2%	·
CC(=O)NC(CC(=O)Oc1ccc(C)cc1Br)c1ccccc1 (stereo not drawn)	1%	-3%	-1%	0%	·
CC(C)N(Cc1ccccc1)C(=O)CN1C(=O)NC2(CCCC2)C1=O	-1%	2%	2%	1%	·
CCN(CC(=O)Nc1ccccc1C(F)(F)F)C(=O)c1oc2ccc(OC)cc2c1C	-2%	17µM*	?	6%	·
COc1ccccc1CNC(=O)C(=O)c1cn(CC(=O)N2CCCC2)c2ccccc12	6%	?	3%	17%	·
O=C(NCc1ccco1)c1ccccc1-c1ccccc1	1%	0%	-3%	-2%	-12%
CSc1nccc(-c2sc(SC)c(C#N)c2-c2ccccc2)n1	3%	3%	2%	-3%	·
Cn1c(=O)c2c(nc(NCCNc3nc4c(c(=O)n(C)c(=O)n4C)n3C)n2C)n(C)c1=O	·	·	·	·	4%[9.22 µM]
O=S(=O)(c1ccc(Nc2ccc(-c3ccc4c(c3)OCCO4)nn2)cc1)N1CCCC1	20%	5.4µM*	2%	17%	5%
CC1CCN(c2nn3c(=O)c(C(=O)NCCc4ccc(Cl)cc4)cnc3s2)CC1	·	1%	·	·	·
Cc1cc(C)c(C2=NOC3C4CCC(C4)C23)c(C)c1 (stereo not drawn)	-4%	1%	-6%	-2%	-34%
Cc1ccc(-c2nn(-c3ccccc3)cc2C(=O)NCCCN2CCOCC2)cc1	5%	?	1%	9%	·
O=C(NCCc1ccc(Cl)cc1Cl)c1cccnc1	6%	-2%	-7%	-3%	·
CC1CCCC2(C1)NC(=S)c1c(sc3c1CCCC3)N2 (stereo not drawn)	-5%	24µM*	29%	-4%	-21%
O=C(CCN1C(=O)/C(=C/c2ccc(F)cc2)SC1=S)Nc1cc([N+](=O)[O-])ccc1O	6%	12µM*	-4%	0%	·
Cc1nc2ccc(NC(=O)c3cnc(Cl)c(Cl)c3)cc2s1	2%	?	10%	20%	·
